In PubChem BioAssay:
Measured potencies and affinities stand elsewhere. The source made the active and inactive calls. The limit is not given here; nearly all actives have IC50 up to about 0.98 µM.

biological target: Calcium-dependent protein kinase 1 (Plasmodium falciparum (isolate 3D7)) (UniProt P62344); assay: PfCDPK1 kinase inhibitors, biochemical, TCAMS library (AID 1159585); settings: recombinant PfCDPK1, Kinase-Glo ATP depletion luminescence;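 also: inhibitors leave more ATP so luminescence rises with inhibition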
Sequence (P62344 whole entry, looked up): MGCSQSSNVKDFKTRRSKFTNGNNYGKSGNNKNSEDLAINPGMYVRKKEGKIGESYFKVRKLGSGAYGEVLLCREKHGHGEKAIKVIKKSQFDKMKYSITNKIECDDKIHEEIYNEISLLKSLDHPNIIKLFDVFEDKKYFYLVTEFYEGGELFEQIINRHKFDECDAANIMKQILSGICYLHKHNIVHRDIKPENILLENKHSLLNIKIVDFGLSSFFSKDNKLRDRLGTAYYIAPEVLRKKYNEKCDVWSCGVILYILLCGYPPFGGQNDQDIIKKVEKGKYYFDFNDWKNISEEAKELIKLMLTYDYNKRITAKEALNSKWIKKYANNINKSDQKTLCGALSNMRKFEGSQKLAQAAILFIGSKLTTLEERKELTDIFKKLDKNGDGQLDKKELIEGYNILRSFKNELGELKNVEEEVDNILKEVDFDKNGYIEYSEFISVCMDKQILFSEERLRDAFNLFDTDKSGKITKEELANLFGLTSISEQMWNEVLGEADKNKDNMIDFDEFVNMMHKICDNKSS

outcome, inactive:
COc1ccc(Cn2c(Nc3cccc(C(F)(F)F)c3)nc3cc(C(=O)NCCN4CCCC4)cnc32)cc1Cl, O=C(Nc1cccc(C(F)(F)F)c1)c1cc([N+](=O)[O-])cc2cn[nH]c12, CSc1nc2cc3c(cc2n1C(=O)c1ccc(C)cc1)OCCO3, COc1ccccc1-c1cccc(-c2cccc(NC(=O)c3ccc([N+](=O)[O-])o3)c2)n1, COc1ccc2ncc(C#N)c(CCN3CCC(NCc4cnc5c(c4)OCCO5)CC3)c2n1, C[C@H](N[C@H]1CCCc2c1[nH]c1ccc(Br)cc21)c1ccccc1, CS(=O)(=O)n1c(CN2CCN(c3ncc(C(F)(F)F)cc3Cl)CC2)nc2ccccc21, O=C(COc1ccccc1)N(Cc1ccc(-c2ccc(CNC3Cc4ccccc4C3)cc2)cc1)C1CCNCC1, CN(C)S(=O)(=O)c1ccc(Nc2nc(NCCC3C=NC=N3)nc3cc[nH]c(=O)c23)cc1 (stereo not given), COc1ccc2nccc([C@@H](O)CN3CCC(NCc4nc5c(OCc6ccccc6)cccc5[nH]4)CC3)c2c1, COc1ccc2ncc(F)c(CCN3CCC(NCc4cc(C)c5c(c4)OCCO5)CC3)c2n1, C[C@H](Cc1ccc(OCCNC[C@H](O)c2cccc(Cl)c2)cc1)NC[C@H](O)c1ccc(Cl)c(Cl)c1, c1cc(CN2CCc3ccccc3CC2)cc(-c2c[nH]c3nc(NC4CCCC4)ncc23)c1, CCSc1ccc(C)cc1CON1C(N)=NC(N)=NC1(C)C, Cc1ccc(S(=O)(=O)NC2=NC(C)(C)N(OCc3ccc(Cl)c(Cl)c3)C(N)=N2)cc1
